# High-throughput results deposited in PubChem by several laboratories.
# Shown are actives, neighbours in structure and some others; about 4.9% of the full set was active somewhere.
# Platelet DG rel: inhibitors of platelet dense granule secretion, primary screen, cell-based, MLPCN, human platelets; human platelet-rich plasma, SFLLRN dense granule ATP release, luminescence; inhibition, %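 (compounds screened at 7.5 µM in platelet-rich plasma)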; actives 0.22% (n = 300,000); AID 1663, 2009;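 active means mean replicate score, as percent of positive control, at or above 50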
# HSF1 activator: HSF-1 activators, primary screen, NIH3T3-HGL cells, MG132 stress, luminescence, single point. NIH3T3-HGL HSF-1 luciferase reporter, 8 h; 100% = twice DMSO control signal. activation, % at 9 µM. actives 1.7% (n = 300,000). AID 504408, 2011;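 active means mean replicate activation of at least 50% with a set share of replicates each reaching 50%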;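 further: 0% = median of the neutral control wells and 100% = twice that signal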
# dFosB act: activators of delta FosB homodimer, primary screen, biochemical, fluorescence polarization, TAMRA-CDK5 oligo, single point; Protein FosB (Mus musculus), P13346; purified delta FosB; percent of positive-control signal above neutral wells; activation, % at 25 µM; actives 0.99% (n = 340,000); AID 493131, 2011;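 active means mean activation above about 17%, with every replicate also reaching it, limit read from the data, passing the limit was not always enough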
# Target sequence (P13346 whole entry, looked up): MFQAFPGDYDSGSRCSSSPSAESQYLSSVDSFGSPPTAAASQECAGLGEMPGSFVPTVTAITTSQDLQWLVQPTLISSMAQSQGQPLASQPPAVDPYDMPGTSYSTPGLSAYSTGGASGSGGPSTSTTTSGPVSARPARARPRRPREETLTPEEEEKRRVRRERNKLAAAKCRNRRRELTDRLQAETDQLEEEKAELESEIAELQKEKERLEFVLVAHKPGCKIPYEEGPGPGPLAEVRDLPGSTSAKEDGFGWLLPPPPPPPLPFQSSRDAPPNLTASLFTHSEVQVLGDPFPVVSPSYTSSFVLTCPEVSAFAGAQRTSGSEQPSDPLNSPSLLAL
# HSP90 inh: HSP90 inhibitors, primary screen, cell lysate, luminescence; Heat shock protein HSP 90 (rabbit reticulocyte lysate; luciferase refolding); Rabbit reticulocyte lysate, luciferase refolding luminescence, 3 h; inhibition, % at 5.6 µM; actives 0.91% (n = 290,000);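 active means inhibition above the screen-wide mean plus 3 SD, computed separately per campaign, cut at about 16% in these data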;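 further: 0% = DMSO wells and 100% = 60 µM geldanamycin wells; inhibitors lower the luminescence because luciferase stays unfolded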
# MPTP block: mitochondrial permeability transition pore inhibitors, primary screen, biochemical, isolated mouse mitochondria, absorbance | inhibition, % at 10 µM | Ca2+ swelling absorbance, 30 min | actives 1.4% (n = 360,000);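 active means inhibition of 50% or more, scaled per plate between neutral and stimulator controls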;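 further: 0% = DMSO wells given calcium and 100% = 1 mM EGTA wells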
# HSF1 inhib: HSF1 inhibitors in luciferase reporter cells, primary screen, cell-based, NIH3T3, luminescence. NIH3T3-HGL HSE-luciferase, MG132-induced, luminescence 8 h; hits give low values. actives 0.77% (n = 300,000). activity change, negative = inhibition, % at 7.5 µM (by protocol);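 active means more than half of replicate wells show activity change below -50%, luminescence cut by over half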;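 further: luciferase reports HSF-1 transcriptional activity via heat shock element; 0% = median of DMSO wells and -100% = zero luminescence signal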
# HSP90 confirm: HSP90 inhibitors, confirmation, cell lysate, luminescence. rabbit reticulocyte lysate, luciferase refolding luminescence, 3 h. shares compounds with HSP90 inh. actives 64% (n = 2,300). inhibition, % at 5.9 µM; in the data active means inhibition above about 18%;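 further: 0% = vehicle wells and 100% = reference inhibitor wells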
# luciferase ctr: firefly luciferase inhibitors, HSP90 counter-screen, confirmation, artefact control for HSP90 inhibitor project, biochemical, luminescence, triplicate | shares compounds with HSP90 inh | purified native firefly luciferase | inhibition, % at 5.9 µM | actives 48% (n = 2,300);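 active means inhibition above the mean inhibition of all tested sample wells plus 3 SD, cut at about 10% in these data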;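 further: 0% = DMSO with luciferase and 100% = wells lacking luciferase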
# * = called active by the depositor; ? = inconclusive; · = no result given.
SMILES,Platelet DG rel,HSF1 activator,dFosB act,HSP90 inh,MPTP block,HSF1 inhib,HSP90 confirm,luciferase ctr
Nc1nc(NCCCN2CCOCC2)nc(Nc2ccccc2F)c1[N+](=O)[O-],9,33,25*,1,2,14,·,·
O=C(O)c1cccc(-n2cccc2/C=C2/NC(=O)N(c3cccc(Cl)c3)C2=O)c1,0,-13,-6,5,3,-12,·,·
CC1(C)SC2C(C(=O)O)N=C(Cc3ccccc3)N2C1C(=O)O (stereo not drawn),·,·,0,·,-2,·,·,·
Cc1cccc(C(=O)n2c(=S)nc3cc(C)ccn32)c1,30,-16,-16,18*,3,-17,57*,47*
Cc1ccc(C(C)C)c(OCC(=O)NN2C(=O)c3ccccc3C2=O)c1,-4,-3,2,-3,0,-8,·,·
O=C(CCN1C(=O)/C(=C/c2ccccc2Cl)SC1=S)NNC(=O)c1cccnc1,3,21,2,6,43,2,·,·
Cc1c(CC(=O)O)c(=O)oc2cc3occ(-c4ccc(F)cc4)c3cc12,5,5,-21,-1,1,-3,·,·
O=C(CSCc1ccc(Cl)cc1)Nc1ccc2c(c1)OCCO2,2,-12,-7,2,0,-12,·,·
Cc1c(O)ccc(/C=N/Nc2ncccc2[N+](=O)[O-])c1O,63*,55*,-6,21*,4,36,28*,28*
CCO[C@@H]1OC(C(=O)N2CCN(Cc3ccc4c(c3)OCO4)CC2)=C[C@H](c2ccc(C(F)(F)F)cc2)[C@H]1CCCO,-13,-16,-22,24*,0,-2,4,-2
Cc1ccc(S(=O)(=O)Nc2cccc(C(=O)N3CCC(C(N)=O)CC3)c2)cc1,·,·,-4,·,1,·,·,·
O=C(Nc1ccc([N+](=O)[O-])cc1)c1ccc(S(=O)(=O)N2CCCC2)cc1,0,-3,3,-2,1,-2,·,·
O=[N+]([O-])/C(=C\Nc1ccccc1)S(=O)(=O)c1ccccc1,17,-9,-3,18*,-11,-3,3,-3
CCOc1ccc(N(CC(=O)N2CCCCCC2)S(=O)(=O)c2ccc(F)cc2)cc1,-3,-20,-8,35*,0,-6,-4,-7
CCOc1ccc(OCc2ccc(C(=O)Nc3cccnc3)o2)cc1,8,22,-6,28*,-1,9,32*,-23
Cc1oc(-c2nc3ccccc3n2C)cc1C(=O)c1ccccc1,·,5,-11,17*,-11,-3,57*,46*
O=C(O)c1ccc(Cn2cc(/C=C\[N+](=O)[O-])c3ccccc32)o1,-4,-21,-1,43*,0,0,4,-5
CCc1cc(C(=O)NNC(=S)Nc2cccc(C)c2)cs1,0,37,1,-2,6,14,·,·
Cc1cccc2c1cnn2C(=O)Nc1ccc(Br)cc1F,-9,26,10,0,0,21,·,·
Cc1cc(C(=O)CN2C(=O)c3ccccc3S2(=O)=O)c(C)n1CC1CCCO1 (stereo not drawn),1,-56,-6,24*,0,?,28*,-14
CCOC(=O)NC1Cc2ccccc2C1Sc1ccccn1 (stereo not drawn),-1,-3,-2,44*,0,4,-6,-13
COCCN1C[C@@H](CO)O[C@@H](n2cnc3c(NCc4ccncc4)ncnc32)C1,·,·,·,·,0,·,·,·
Cc1ccc(C(=O)n2c3ccccc3c3ccccc32)cc1,2,-6,-4,17*,2,1,-1,-20
O=C(c1cc(COc2c(F)cccc2F)on1)N1CCc2ccccc2C1,0,7,-1,3,2,2,·,·
Cc1cccc(S(=O)(=O)NC(=O)C2(C)CCN2C(=O)Cc2ccc(-c3ccccc3)cc2)c1 (stereo not drawn),·,·,·,·,0,·,·,·
SMILES,Platelet DG rel,HSF1 activator,dFosB act,HSP90 inh,MPTP block,HSF1 inhib,HSP90 confirm,luciferase ctr
COc1cc(OC)cc(C(=O)N[C@H](C(=O)OCC(=O)N2CCc3ccccc32)C(C)C)c1,1,-55,-9,0,-1,-43,·,·
CSCc1c(C(=O)Nc2ccccc2N2CCOCC2)oc2ccccc12,·,·,-9,·,1,·,·,·
Cc1nn(CC(=O)c2ccccc2Cl)c(C)c1[N+](=O)[O-],-4,-37,-4,22*,0,-32,33*,28*
Cc1noc(C)c1-c1ccc(C(=O)NCCC(F)(F)F)c2occc12,·,·,·,·,0,·,·,·
CSc1nc(COC(=O)NC(C)C)c(COC(=O)NC(C)C)n1Cc1ccccc1,·,·,·,·,0,·,·,·
Cc1ccc(NC(=O)Nc2ccc(Cl)cn2)cc1,1,77*,8,6,10,40,·,·
Cc1ccccc1C(=O)Nc1ccc2c(c1)OCCO2,17,7,-5,43*,-1,8,45*,34*
COC(=O)c1ccc(NC(=O)c2ccc(C)cc2)o1,1,?,-7,30*,5,17,37*,-16
Cc1cc(SCC(=O)NCC(c2cccs2)N2CCOCC2)c(C)cc1Br (stereo not drawn),-3,-5,0,·,-1,-2,·,·
COc1cccc(NC(=O)c2ccc3c(c2)OCCO3)c1,52*,27,-2,45*,0,5,55*,40*
O=C(c1ccc(NS(=O)(=O)c2cccc(F)c2)cc1)N1CCCCC1,-3,-8,-3,24*,-1,-4,-9,-11
COc1ccc(-c2cc(C3CCNCC3)[nH]n2)cc1,4,-23,0,4,0,-3,·,·
O=C(CSc1nnc(-c2ccccc2F)n1C1CC1)N1CCCC1,·,·,·,·,0,·,·,·
COc1ccc(C(c2c(C)[nH]n(-c3ccccc3)c2=O)c2c(C)[nH]n(-c3ccccc3)c2=O)cc1OC,0,70*,-5,22*,14,26,-1,-9
Cc1ccc(S(=O)(=O)N2[C@@H](CCO)OC[C@H]2C(C)C)cc1,·,·,·,·,0,·,·,·
NNC(=O)c1cccc(COc2ccccc2Br)c1,5,-30,-7,39*,-2,-22,36*,9.8*
N/C(=N\OC(=O)COc1ccc(Br)cc1Cl)c1ccncc1,·,·,-5,-3,0,·,·,·
CCOC(=O)C1(Cc2ccc(Cl)cc2)CCN(C(=O)CCc2ccncc2)CC1,2,-3,0,-2,0,0,·,·
